Measured values published in PubChem BioAssay (EPA / NIEHS).
Calls of active or inactive are those of the source. How the source made its calls: active means hit-call score of the fitted dose curve at least 0.9, where 1 is the maximum; inactive means score below 0.9.

Assays:
Conditions in all cases: mRNA level, 48 h; actives raise or lower the signal
[1] = read-out: Tumor necrosis factor receptor superfamily member 6 (Homo sapiens) (UniProt P25445); assay: LTEA_HepaRG_FAS: Life Technologies and Expression Analysis (LTEA) Assay for Fas cell surface death receptor (FAS) using HepaRG (AID 2283447)
How it was run: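 Differentiated HepaRG cells in serum-free induction medium were exposed 48 h to 8 half-log concentrations up to 100 uM in 0.5% DMSO, in duplicate. FAS mRNA was measured by qRT-PCR normalised to ACTB, GAPDH and POLR2A; bidirectional fit versus DMSO.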

[2] = read-out: Fatty acid synthase (Homo sapiens) (UniProt P49327); assay: LTEA_HepaRG_FASN: Life Technologies and Expression Analysis (LTEA) Assay for Fatty Acid Synthase (FASN) using HepaRG (AID 2283448);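 on AC50: differentiated human HepaRG liver cells in serum-free induction medium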
How it was run: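 HepaRG, 48 h exposure, 8-pt half-log series top 100 uM, 0.5% DMSO vehicle, duplicates. Readout: FASN transcript by Fluidigm qRT-PCR; housekeeping-normalized; bidirectional curve fit vs DMSO baseline.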

[3] = read-out: Cyclin D2 (CCND2), CCND2 (gene 894); assay: LTEA_HepaRG_CCND2: Life Technologies and Expression Analysis (LTEA) Assay for Cyclin D2 (CCND2) using HepaRG (AID 2283449);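 further: CCND2 transcript measured by TaqMan qRT-PCR and normalised to three housekeeping genes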
How it was run: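 HepaRG, 48 h dosing, 8-pt half-log curve from 100 uM, 0.5% DMSO; duplicate wells. Readout: CCND2 transcript by microfluidic qRT-PCR, housekeeping-normalised; bidirectional fit vs DMSO baseline.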

[4] = read-out: Cyclin Dependent Kinase Inhibitor 1A (CDKN1A), CDKN1A (gene 1026); assay: LTEA_HepaRG_CDKN1A: Life Technologies and Expression Analysis (LTEA) Assay for Cyclin Dependent Kinase Inhibitor 1A (CDKN1A) using HepaRG (AID 2283450)
How it was run: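 Cryopreserved HepaRG cells were plated and cultured 48 h, then switched to serum-free induction medium. Chemicals (eight half-log concentrations, top 100 uM, 0.5% DMSO) were applied for 48 h. Lysates underwent qRT-PCR for CDKN1A with housekeeping normalization.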

[5] = read-out: Cyclin D1 (CCND1), CCND1 (gene 595); assay: LTEA_HepaRG_CCND1: Life Technologies and Expression Analysis (LTEA) Assay for Cyclin D1 (CCND1) using HepaRG (AID 2283451);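 on AC50: differentiated human HepaRG liver cells in serum-free induction medium; TaqMan qRT-PCR transcript level normalised to ACTB GAPDH and POLR2A housekeeping genes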
How it was run: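 Human liver HepaRG line; 48 h dosing, 8 conc. ≤100 uM, 0.5% DMSO; TaqMan qRT-PCR mRNA, 3 housekeeping genes; bidirectional curve fit vs DMSO.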

Chain of Fatty acid synthase (Homo sapiens) (P49327 whole entry, looked up): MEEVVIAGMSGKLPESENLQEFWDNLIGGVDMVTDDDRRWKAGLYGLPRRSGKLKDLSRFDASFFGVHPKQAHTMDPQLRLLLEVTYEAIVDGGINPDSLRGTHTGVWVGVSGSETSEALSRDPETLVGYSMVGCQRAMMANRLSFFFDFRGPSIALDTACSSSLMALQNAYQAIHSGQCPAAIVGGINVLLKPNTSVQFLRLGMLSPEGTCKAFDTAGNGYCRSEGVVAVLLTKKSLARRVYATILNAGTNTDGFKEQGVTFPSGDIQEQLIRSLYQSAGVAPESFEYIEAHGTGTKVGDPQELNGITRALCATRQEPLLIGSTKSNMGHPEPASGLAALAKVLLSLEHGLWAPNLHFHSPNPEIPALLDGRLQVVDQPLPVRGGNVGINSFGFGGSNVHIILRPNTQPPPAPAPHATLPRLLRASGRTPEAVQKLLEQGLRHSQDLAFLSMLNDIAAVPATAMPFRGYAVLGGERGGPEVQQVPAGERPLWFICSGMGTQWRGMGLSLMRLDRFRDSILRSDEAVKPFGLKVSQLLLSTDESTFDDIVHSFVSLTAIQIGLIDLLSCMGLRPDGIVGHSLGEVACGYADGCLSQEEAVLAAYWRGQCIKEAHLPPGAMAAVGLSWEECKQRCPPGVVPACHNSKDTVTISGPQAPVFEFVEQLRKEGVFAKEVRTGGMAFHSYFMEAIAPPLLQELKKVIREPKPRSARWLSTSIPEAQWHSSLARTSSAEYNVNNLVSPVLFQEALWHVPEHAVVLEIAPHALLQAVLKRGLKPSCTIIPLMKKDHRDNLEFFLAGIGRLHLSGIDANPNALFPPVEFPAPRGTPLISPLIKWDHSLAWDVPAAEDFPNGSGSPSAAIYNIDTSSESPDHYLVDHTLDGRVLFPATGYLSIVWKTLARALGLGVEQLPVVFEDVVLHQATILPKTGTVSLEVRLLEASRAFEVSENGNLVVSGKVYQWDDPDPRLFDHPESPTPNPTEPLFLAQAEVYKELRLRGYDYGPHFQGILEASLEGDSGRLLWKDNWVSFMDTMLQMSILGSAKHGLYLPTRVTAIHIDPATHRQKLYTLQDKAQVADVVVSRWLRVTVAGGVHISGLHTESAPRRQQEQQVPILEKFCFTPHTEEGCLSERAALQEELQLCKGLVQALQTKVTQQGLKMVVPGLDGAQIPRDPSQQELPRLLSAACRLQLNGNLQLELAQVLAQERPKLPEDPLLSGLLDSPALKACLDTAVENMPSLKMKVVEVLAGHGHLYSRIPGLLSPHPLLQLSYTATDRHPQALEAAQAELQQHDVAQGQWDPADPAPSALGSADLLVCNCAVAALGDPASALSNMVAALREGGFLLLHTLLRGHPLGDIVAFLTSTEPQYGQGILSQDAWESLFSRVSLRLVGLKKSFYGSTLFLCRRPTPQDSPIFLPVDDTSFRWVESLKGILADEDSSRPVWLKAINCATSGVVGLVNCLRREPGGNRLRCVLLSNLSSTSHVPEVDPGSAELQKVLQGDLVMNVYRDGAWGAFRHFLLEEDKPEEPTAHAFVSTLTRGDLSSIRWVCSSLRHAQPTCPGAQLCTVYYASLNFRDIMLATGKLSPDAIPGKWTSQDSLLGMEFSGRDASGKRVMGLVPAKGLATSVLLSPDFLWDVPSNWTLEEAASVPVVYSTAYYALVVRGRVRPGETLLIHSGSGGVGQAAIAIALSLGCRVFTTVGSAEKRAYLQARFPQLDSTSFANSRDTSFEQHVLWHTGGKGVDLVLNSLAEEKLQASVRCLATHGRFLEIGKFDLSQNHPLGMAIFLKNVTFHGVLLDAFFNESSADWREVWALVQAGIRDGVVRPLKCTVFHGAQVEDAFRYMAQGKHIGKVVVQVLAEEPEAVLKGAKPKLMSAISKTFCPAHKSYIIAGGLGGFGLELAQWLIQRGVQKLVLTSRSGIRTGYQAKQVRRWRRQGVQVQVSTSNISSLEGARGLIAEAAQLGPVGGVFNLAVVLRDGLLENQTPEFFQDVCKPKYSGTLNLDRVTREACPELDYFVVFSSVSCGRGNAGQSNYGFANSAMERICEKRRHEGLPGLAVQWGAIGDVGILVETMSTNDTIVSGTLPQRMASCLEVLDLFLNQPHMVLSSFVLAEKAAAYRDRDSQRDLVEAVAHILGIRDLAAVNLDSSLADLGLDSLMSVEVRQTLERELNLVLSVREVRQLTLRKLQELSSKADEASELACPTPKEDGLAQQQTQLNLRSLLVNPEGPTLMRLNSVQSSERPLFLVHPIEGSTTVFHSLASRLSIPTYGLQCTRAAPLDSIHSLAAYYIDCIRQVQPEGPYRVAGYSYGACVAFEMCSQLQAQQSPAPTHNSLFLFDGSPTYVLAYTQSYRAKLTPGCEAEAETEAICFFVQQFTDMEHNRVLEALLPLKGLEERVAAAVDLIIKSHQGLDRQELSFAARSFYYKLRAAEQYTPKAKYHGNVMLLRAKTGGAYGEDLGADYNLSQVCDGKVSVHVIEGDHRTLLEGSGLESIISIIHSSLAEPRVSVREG

SMILES	outcome [1]	outcome [2]	outcome [3]	outcome [4]	outcome [5]	AC50 [2]	AC50 [5]	AC50 [4]
CO[C@@H]1[C@H](OC(=O)NC(=O)CCl)CC[C@]2(CO2)[C@H]1[C@@]1(C)O[C@@H]1CC=C(C)C	inactive	inactive	inactive	inactive	inactive			
CC(O)CCO (centres undefined)	inactive	inactive		inactive	inactive			
CCN(CC)N=O	inactive	inactive	inactive	inactive	inactive			
COC(=O)Nc1nc2ccccc2[nH]1	inactive	inactive		inactive	inactive			
Nc1ccc([N+](=O)[O-])cc1	inactive	inactive	inactive	inactive	inactive			
CCCCCCCCn1sccc1=O	inactive			inactive		75.1 µM (active)	83.7 µM (active)	
CC(C)(C)OOC(=O)c1ccccc1	inactive	inactive		inactive	inactive			
ClCCOCCCl	inactive	inactive		inactive	inactive			
OCCCBr	inactive	inactive	inactive	inactive	inactive			
CN(C)c1ccc(C(=O)c2ccc(N(C)C)cc2)cc1	inactive	inactive	inactive	inactive	inactive			
CCC[CH2][Sn]([Cl])([CH2]CCC)[CH2]CCC						2.86 µM (active)	81.2 µM (active)	88.1 µM (active)
C1=Cc2cccc3cccc1c23	inactive	inactive	inactive	inactive	inactive			
Oc1ccccc1Cl	inactive	inactive	inactive	inactive	inactive			
Clc1ccc(Cl)c(Cl)c1	inactive	inactive		inactive	inactive			
CCCCC(CC)COC(=O)c1ccc(C(=O)OCC(CC)CCCC)c(C(=O)OCC(CC)CCCC)c1 (centres undefined)	inactive	inactive		inactive	inactive			
CC(C)(OOC(C)(C)c1ccccc1)c1ccccc1	inactive	inactive		inactive	inactive			
O=Cc1ccco1	inactive	inactive		inactive	inactive			
CCCSC(=O)N(CCC)CCC	inactive	inactive	inactive	inactive	inactive			
Clc1ccc(C(c2ccc(Cl)cc2)C(Cl)(Cl)Cl)cc1	inactive		inactive	inactive	inactive	66.6 µM (active)		
ClC1=C(Cl)C2(Cl)C3C(Cl)C=CC3C1(Cl)C2(Cl)Cl (centres undefined)	inactive	inactive	inactive	inactive			18.4 µM (active)	
c1ccc2c(c1)oc1ccccc12	inactive	inactive		inactive	inactive			
CN(C)C(=O)Nc1ccc(Cl)cc1	inactive	inactive		inactive	inactive			
CCNS(=O)(=O)C(F)(F)C(F)(F)C(F)(F)C(F)(F)C(F)(F)C(F)(F)C(F)(F)C(F)(F)F	inactive			inactive	inactive	48.2 µM (active)		
[O-][Cl+]O		inactive		inactive	inactive			
O=[N+]([O-])C(Br)(CO)CO	inactive	inactive	inactive	inactive	inactive			
Cc1ccc(N)cc1	inactive	inactive	inactive	inactive	inactive			
Clc1ccc(C(c2ccc(Cl)cc2)C(Cl)Cl)cc1	inactive		inactive	inactive	inactive	73.7 µM (active)		
